Bioassay records: PubChem, National Center for Advancing Translational Sciences (NCATS)
a7 integrin act – integrin-mediated muscular dystrophy alleviation activation; alpha7betagal myoblasts, beta-gal FDG fluorescence, 48 h; 0.064% of 350,000 active; Potency, µM (top dose mostly 38.3 µM), hits mostly activators; also: nearly all actives have a fitted effect of over 60% in size
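alpha7betagal+/- myoblasts (passage 13, 250/well) treated 48 h at 37C with compounds at 1:260 dilution of DMSO stock. Lysed, then beta-galactosidase activity read as FDG fluorescence (ex 480/em 540) after 30 min, with pre-read for autofluorescence.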
p53 reactivation – restores transcriptional activity of mutant p53. 0.063% of 320,000 active. H1299 p53-A138V BP100-luciferase reporter, luminescence, 24 h. AID 504706. Potency, µM (series often up to 92.2 µM), usual class: activators; also: nearly all actives have a fitted effect of over 45% in size
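H1299 (p53-null), stable ts p53-A138V + BP100-Luc; 1000 cells/well, Opti-MEM/10% FBS; cpd 4 pt, 1:5; 24 h, 37 deg C, 5% CO2; detection reagent 10 min RT; luminescence.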
Mm-Cpn inhibitor – inhibitors of Methanococcus maripaludis chaperonin TRiC (MmCpn); purified Mm-Cpn ATPase, ADP Transcreener TR-FRET; 0.031% of 330,000 active; Potency, µM (highest dose often 76.9 µM), usual class: inhibitors; also: nearly all actives have a fitted effect of over 80% in size
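Quantitative HTS used 25 nM Mm-CPN and 10 uM ATP in magnesium/KCl Tris buffer, pH 7.4, with 1 mM DTT. Hydrolysis ran 30 min at 37°C; ADP was read by HTRF.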
USP2a block – blocks human ubiquitin-specific protease USP2a; O75604; USP2 core, Ub-CHOP2 coupled fluorogenic reporter, 485/531; Potency, µM (top dose mostly 38.3 µM), actives largely listed as inhibitors; 0.01% of 330,000 active; AID 463254
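USP2 core (10nM final) preincubated 30min RT with compound in 20mM Tris-HCl pH 8.0, 2mM CaCl2, 2mM beta-mercaptoethanol, 0.05% CHAPS; 25nM Ub-CHOP2 plus 25nM reporter substrate added, fluorescence (Ex485/Em531) read after 60min.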
ClpP mod – qHTS Assay for Activators of ClpP; purified B. subtilis ClpP, FRET peptide cleavage, 20 min; ATP-dependent Clp protease proteolytic subunit (Bacillus subtilis (strain 168)), P80244; 1.9% of 340,000 active; Potency, µM (highest dose often 57.5 µM); active = well fitted falling curve with a large enough effect; inconclusive = small, poorly fitted or top-dose-only effect; inactive = no such curve, though single readings can be large or run the other way; also: the source files actives as falling curves though it sought activators and does not explain the sign; nearly all actives have a fitted effect of over 65% in size
Target sequence (P80244 whole entry, looked up): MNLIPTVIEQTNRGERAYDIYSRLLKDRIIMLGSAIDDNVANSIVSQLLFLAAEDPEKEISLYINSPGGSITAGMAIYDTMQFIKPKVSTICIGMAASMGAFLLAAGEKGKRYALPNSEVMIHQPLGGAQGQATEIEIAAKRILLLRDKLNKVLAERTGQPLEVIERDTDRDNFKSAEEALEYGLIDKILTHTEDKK
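Purified B. subtilis ClpP, 10 microg/mL final in Tris/HCl pH8 with KCl, BSA, glycerol and Tween-20, cleaved an Abz/nitrotyrosine-quenched decapeptide. Fluorescence (ex 320, em 430) was read at 0 and 20 min at room temperature. Delta was normalized to 5.8 microM ADEP and DMSO/no-enzyme controls.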
Eya2 phos inh – Eya2 (human) phosphatase inhibition | recombinant Eya2, OMFP fluorescence dephosphorylation (OMFP is methylfluorescein phosphate) | Potency, µM (top dose mostly 76.9 µM), most hits filed as inhibitors | O00167 | AID 488837 | 0.006% of 330,000 active
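Eya2 (0.2 uM) preincubated 10 min at ambient with compound, then OMFP substrate added at 50 uM; 10 min reaction in 50 mM HEPES pH 7.5, 50 mM NaCl, 5 uM MgCl2, 0.05% BSA, 1 mM DTT. Fluorescence read at Ex 485/Em 525 nm.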
A number is an active result; . = inactive; ? = inconclusive; / = no result given; [ ] = another dose, or the depositor's remark. Many of the other results were omitted from the sample, so hits are more common in it than they were. Unless noted, calls follow the shape of the dose curve; as a rule, active = well fitted curve in the direction sought with a large enough effect; inconclusive = small, poorly fitted or top-dose-only effect, or another doubt; inactive = no such curve, though single readings can be large; an effect the other way counts as inactive or inconclusive.

SMILES	a7 integrin act	p53 reactivation	Mm-Cpn inhibitor	USP2a block	ClpP mod	Eya2 phos inh
Cc1ccccc1OCc1nnc(SCC(=O)O)n1Cc1ccccc1	.	.	.	.	/	.
Fc1cnc(N2CCN(c3ccccc3)CC2)nc1N1CCN(c2ccccc2)CC1	.	.	.	.	31.6µM	.
CCc1c(C)c2ccc(OCC(=O)OC)cc2oc1=O	.	.	.	.	14.1µM	.
CCN1CCOC(=O)C1CC(=O)Nc1cc(C)cc(C)c1 (centres undefined)	/	/	/	/	.	/
COC(=O)c1[nH]c2cc(C)ccc2c1NC(=O)CN1CCOCC1	.	.	.	.	/	.
CCOc1ccc(C(=O)NCC(=O)OCc2c(F)cccc2Cl)cc1	.	.	.	.	28µM	.
CCOC(=O)c1oc2ccccc2c1NC(=O)c1ccccc1OC	.	.	.	.	35µM	.
Nc1ccc(/C=C/c2cc(Cl)nc3ccccc23)cc1	/	/	/	/	.	/
O=C(O)CSC1=NS(=O)(=O)c2ccccc21	/	/	/	/	.	/
CCOC(=O)c1sc(C)c2c(=O)n(CC(=O)c3ccc(Br)cc3)nnc12	.	.	.	.	.	.
Oc1cccc(-c2nc(-c3cccs3)c(-c3cccs3)[nH]2)c1	/	/	/	/	25µM	/
CCn1cc(C(=O)NCc2cccc(F)c2)c(=O)c2cc(F)c(N3CCN(C(=O)c4ccco4)CC3)cc21	.	.	.	.	25µM	.
COC(=O)c1ccccc1NC(=O)c1ccc(COc2ccc(C)c(C)c2)o1	.	.	.	.	?	.
CCOc1ccc(-n2cc(-c3ccccc3)c3c(NCCc4ccccc4)ncnc32)cc1	/	/	/	/	25.1µM	/
COc1ccccc1Nc1nc2c(S(=O)(=O)c3ccc(C(C)C)cc3)nnn2c2ccsc12	/	/	/	/	.	/
CC(=O)c1cccc(OC(=O)c2ccccc2)c1	.	/	/	/	14µM	/
CCCCc1ccc(CC(=O)NO)cc1	/	/	/	/	.	/
Cc1cc(C)n2nc3nc4c(cc3c2n1)CCCC4	.	?	.	.	12.6µM	.
COc1cc(OC)c(NS(=O)(=O)c2cc(-c3cnc(C)o3)ccc2OC)cc1Cl	/	/	/	/	.	/
COc1ccc2[nH]c(=O)c(CN(CCN3CCCC3)C(=O)Nc3ccccc3Cl)cc2c1	.	.	.	.	32µM	.
Cc1cc(N2CCC(C)CC2)nc2ccc(N3C(=O)CCC3=O)cc12	?	.	.	.	40µM	.
CCOC(=O)c1[nH]c2ccc(OC)cc2c1NC(=O)OC	.	.	.	.	28µM	.
COc1ccc(-c2nc(-c3cccs3)c(-c3cccs3)[nH]2)cc1OC	.	.	?	.	35µM	.
Cc1nn(-c2cccc(Cl)c2)c2nc(-c3ccco3)cc(C(=O)O)c12	.	.	.	.	14µM	.
O=C(Nc1cc(Cl)ccc1N1CCOCC1)c1ccco1	.	.	.	.	.	.
SMILES	a7 integrin act	p53 reactivation	Mm-Cpn inhibitor	USP2a block	ClpP mod	Eya2 phos inh
CCOP(=O)(OCC)C(NC(=O)Nc1ccc(Cl)cc1)C(N)=O (centres undefined)	.	.	.	.	.	.
COc1ccc2[nH]c(=O)c(CN(CC3CCCO3)C(=O)Nc3ccccc3OC)cc2c1 (centres undefined)	.	.	.	.	28µM	.
C=Nc1ccc(/C=C/c2ccnc3ccccc23)cc1	/	/	/	/	.	/
CCCC(C(=O)NCC1CCCO1)N(Cc1ccco1)C(=O)CNS(=O)(=O)c1ccccc1 (centres undefined)	.	.	.	.	25.1µM	.
CCOC(=O)c1c(C2COc3ccccc3O2)csc1NC(=O)c1ccccc1 (centres undefined)	.	.	.	.	14.1µM	.
COc1ccc(-n2c(/C=C/c3cccc(C(F)(F)F)c3)nc3ccccc3c2=O)cc1Cl	/	/	/	/	.	/
Cc1c(C#N)c2ncnc(-c3ccccc3)c2n1-c1ccccc1	.	.	.	.	35.5µM	.
CCOC(=O)c1c(/C=N/Nc2ccccc2)c2sc(C)cc2n1C	/	/	.	.	/	.
